Screens: PubChem BioAssay, The Scripps Research Institute Molecular Screening Center
This is a sample that favours compounds with a hit; in the whole collection about 1.1% have one here.
OPRM1-OPRD1 ag: agonists of human mu-delta opioid receptor heterodimerization; cells, OPRM1-OPRD1 heterodimerization, luminescence; 340,000 compounds, 0.3% hits; activation, % at 9.3 µM; P35372+P41143
MOR-DOR inv ag: inverse agonist of human OPRM1-OPRD1 heterodimerization; cell-based MOR-DOR heterodimer luminescence, inverse agonism; inhibition, % at 9.3 µM; 340,000 compounds, 0.21% hits; AID 504357; P35372+P41143; in the data active means inhibition above about 22%, passing the limit was not always enough
HTR5A ag ctr: HTR5A agonism, opioid heterodimer counter-screen; P47898; HTR5A agonist assay, luminescence, cell-based; activation, % at 9.3 µM; 340,000 compounds, 0.61% hits; AID 504692; in the data active means activation mostly above about 9.5%, no sharp cut-off; inactive means mostly below about 7.6%
Target sequence (P47898 whole entry, looked up): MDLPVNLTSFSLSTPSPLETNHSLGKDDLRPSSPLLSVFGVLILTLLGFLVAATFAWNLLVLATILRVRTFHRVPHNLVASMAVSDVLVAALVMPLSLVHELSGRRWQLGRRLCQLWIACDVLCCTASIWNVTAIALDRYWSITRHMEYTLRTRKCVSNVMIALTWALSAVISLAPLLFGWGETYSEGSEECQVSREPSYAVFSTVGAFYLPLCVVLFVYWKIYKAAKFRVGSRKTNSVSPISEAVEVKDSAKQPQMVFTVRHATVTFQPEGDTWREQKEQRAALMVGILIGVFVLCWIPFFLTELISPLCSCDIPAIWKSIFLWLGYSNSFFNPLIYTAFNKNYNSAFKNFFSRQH
HTR5A inv ctr: inverse agonist of human HTR5A in OPRM1-OPRD1 counter-screen; HTR5A cell line, luminescence, inverse agonism; inhibition, % at 9.3 µM; 340,000 compounds, 0.083% hits; AID 504634; in the data active means inhibition mostly above about 23%, no sharp cut-off; inactive means mostly below about 18%
MOR-DOR ag conf: OPRM1-OPRD1 heterodimer agonism, confirmation; cells, MOR-DOR heterodimerization, luminescence complementation; 830 compounds, 45% hits; shares compounds with OPRM1-OPRD1 ag; activation, % at 9.3 µM
HTR5A ag counter: counter-screen for OPRM1-OPRD1 agonists: human HTR5A agonism; 830 compounds, 8% hits; HTR5A agonist counterscreen, cell luminescence; shares compounds with OPRM1-OPRD1 ag; activation, % at 9.3 µM; in the data active means activation above about 17%
Numbers stand for hits; – = inactive; · = not tested or not shown. Unless noted, no stated cut-off is given here; in the data, active means activation above about 18%; inactive means the rest.

SMILES | OPRM1-OPRD1 ag | MOR-DOR inv ag | HTR5A ag ctr | HTR5A inv ctr | MOR-DOR ag conf | HTR5A ag counter
CCOC(=O)/C=C1\SCC(=O)N1CC(=O)Nc1ccc(OC)c(OC)c1 | – | – | – | – | · | ·
Cc1cccc(NC(=O)NCc2cccnc2)c1C | – | – | – | – | · | ·
Cc1ccc(NC2CCCN(C(=O)CSc3ccccn3)C2)cc1C (stereo not given) | – | – | – | – | · | ·
CCN(CC)C(=O)c1nc[nH]c1C(=O)N1CCC(C)CC1 | – | – | – | – | · | ·
Cc1onc(-c2c(F)cccc2Cl)c1C(=O)NC(=S)NC1CCS(=O)(=O)C1 (stereo not given) | – | – | – | – | · | ·
C/C(=N\NC(=O)c1cc(C)nc2ccccc12)c1ccccn1 | – | – | – | – | · | ·
Cc1ccc(COn2c(-c3ccc(Cl)cc3Cl)nc3ncccc32)cc1 | 77 | – | – | – | – | 35
CCOc1cc(C(=O)CSc2nnc(CNc3ccc(Cl)cc3)o2)ccc1NC(=O)CC | 65 | – | 30 | – | 77 | 25
O=C(CCl)N(CCCNC(=O)C(F)(F)F)c1ccc([N+](=O)[O-])cc1 | 18.4 | – | – | – | 27.5 | 29.0
COc1ccc(/C=N\NC(=O)COc2ccc(C(C)(C)C)cc2)cc1Cn1nc(C)cc1C | 45.1 | – | – | – | – | –
CCCCCCCCCCCCCCCC[N+](C)(C)CCN(Cc1ccc(OC)cc1)c1ncccn1 | 29.4 | – | – | – | 34.8 | –
O=[N+]([O-])c1ccc(Sc2ccccn2)nc1 | – | – | – | – | · | ·
CCN(CC(=O)Nc1c(F)cccc1F)C(=O)C1CCN(S(=O)(=O)c2ccccc2C(=O)OC)CC1 | – | – | – | – | · | ·
COc1ccc(CCC(=O)N2CCN(S(=O)(=O)c3ccc(OC(F)(F)F)cc3)CC2)cc1 | – | – | – | – | · | ·
Cc1ccc2sc(N(CCCN(C)C)C(=O)c3ccc(S(=O)(=O)N(C)C4CCCCC4)cc3)nc2c1C | 31 | – | – | – | 49 | 22
O=C1Nc2ccc(Br)cc2/C1=C/C(=O)c1ccccc1 | 18 | – | – | – | – | –
CC(=O)Nc1ccc(-n2c(C)nc(=O)c(-c3ccccc3)c2C)cc1 | – | – | 10.4 | – | · | ·
CC(C)[C@H](NC(=O)c1ccccc1Cl)C(=O)OCC(=O)NC(=O)NCc1ccco1 | 314.4 | – | – | – | – | –
Cc1ccc(Cl)cc1N1CCN(S(=O)(=O)c2ccc(-c3ccc(=O)[nH]n3)o2)CC1 | – | – | – | – | · | ·
OC(CNCC(c1ccc(Cl)cc1Cl)c1c[nH]c2ccccc12)c1ccccc1 (stereo not given) | 55 | – | 15 | – | – | –
CC[n+]1c(/C=C/N(C)c2ccccc2)n(-c2ccccc2)c2ccc(-c3nc4ccccc4s3)cc21 | 21.7 | – | 9.9 | – | – | –
C=CCN(c1ccccc1OC)S(=O)(=O)c1cccc(C(=O)NCC(c2ccc(OC)cc2)N2CCCC2)c1 (stereo not given) | – | – | – | – | · | ·
N#CC(=C=[N-])c1nc2ccccc2nc1-[n+]1cccc(NC(=O)c2ccccc2)c1 | – | – | – | – | · | ·
CN(C)CCCN(C(=O)c1ccc(S(=O)(=O)N(C)C2CCCCC2)cc1)c1nc2ccc(F)cc2s1 | 327 | – | – | – | 121 | –
CC(=O)Nc1ccc(S(=O)(=O)NC2=C(N3CCN(Cc4ccccc4)CC3)C(=O)c3ccccc3C2=O)cc1 | 55 | – | – | – | 69 | –
SMILES | OPRM1-OPRD1 ag | MOR-DOR inv ag | HTR5A ag ctr | HTR5A inv ctr | MOR-DOR ag conf | HTR5A ag counter
CCN(C(=O)COC(=O)CCc1c[nH]c2ccccc12)c1c(N)n(Cc2ccccc2)c(=O)[nH]c1=O | – | – | – | – | · | ·
CCOc1ccc(OCCNC(=O)c2cc(C3CC3)nc3c2cnn3C(C)C)cc1 | – | – | – | – | · | ·
Cc1sc(NC(=O)CSc2nnc3scc(-c4ccccc4)n23)c(C#N)c1C | 19 | – | – | – | – | –
CCOc1ccc(CN2CCN(CC(O)Cn3c4ccccc4c4ccccc43)CC2)cc1 (stereo not given) | – | – | – | – | · | ·
Cc1ccc(Nc2c(-c3ccccc3O)nc3cnccn23)cc1 | – | – | – | – | · | ·
CCOCCOC(=O)c1ccc(NC(=O)c2cc3ccccc3o2)cc1 | – | – | – | – | · | ·
O=C(COc1cc(Cl)ccc1Cl)Nc1nnc(C2CC2)s1 | – | – | – | – | · | ·
CN(Cc1ccccn1)C(=O)C1CCC(=O)N(Cc2cccc(C(F)(F)F)c2)C1 (stereo not given) | – | – | – | – | · | ·
Cc1cc(C)cc(CC(Cc2nc3ccccc3[nH]2)c2nc3ccccc3[nH]2)c1 (stereo not given) | 66 | – | – | – | – | –
Cc1ccccc1OC(=O)c1cccc(S(=O)(=O)N2CCN(C)CC2)c1 | – | – | – | – | · | ·
COc1ccccc1CCc1nnc(CCC(=O)NCC(C)Oc2cccnc2)o1 (stereo not given) | – | – | – | – | · | ·
CCOC(=O)C1(CC2CC2)CCN(Cc2cnc(N(C)C)s2)CC1 | 35 | – | – | – | – | –
O=P(CCCCCCCCCP(=O)(c1ccccc1)c1ccccc1)(c1ccccc1)c1ccccc1 | 21.5 | – | – | – | – | –
OC(c1cc(C(F)(F)F)nc2c(Cl)cc(Cl)cc12)C1CCCCN1 (stereo not given) | 31 | – | 12 | – | – | –
O=C(NCCc1nc(-c2ccccc2Cl)no1)c1ccccc1 | – | – | – | – | · | ·
CCc1ccc2nc(N(CCCN(C)C)C(=O)c3ccc(S(=O)(=O)N4CCc5ccccc5C4)cc3)sc2c1 | 29 | – | – | – | 36 | –
COc1ccc(S(=O)(=O)Nc2ccccc2C(=O)N2CCCCC2)cc1C | – | – | – | – | · | ·
COc1cc2nc(Nc3cccc(F)c3)nc(N)c2cc1OC | 27 | – | – | – | – | –
CCn1c(C)nc2cc(C(=O)N/N=C/c3ccc(O)c(O)c3O)ccc21 | – | – | 13 | – | · | ·
NS(=O)(=O)c1cccc(NC(=O)COC(=O)CN2C(=O)c3ccccc3C2=O)c1 | – | – | – | – | · | ·
Cc1cc(C2(c3ccc(O)c(C)c3)C(=O)Nc3ccccc32)ccc1O | 20 | – | – | – | – | –
Cn1c(-c2ccccc2)cc(=O)n1-c1ccccc1 | – | – | – | – | · | ·
COc1ccc(CC(=O)NCC(c2ccc(OC)cc2)N(C)C)cc1 (stereo not given) | 31.2 | – | – | – | – | –
O=C(O)C(=Cc1cccc([N+](=O)[O-])c1)c1ccc(Cl)cc1 | – | – | – | – | · | ·
COc1ccc(N(CC(=O)NC2CCCCC2)C(=O)CCC(=O)Nc2nc(C)cs2)cc1 | – | – | – | – | · | ·
Cc1nc(N2CCCCC2)c2c(C)c(C(=O)Nc3cccc(C(F)(F)F)c3)sc2n1 | – | – | 14.2 | – | · | ·
CC1=C(C(=O)Nc2ccccc2)C(c2ccc(C)cc2)N=C(Nc2nc3ccccc3o2)N1 (stereo not given) | 40.5 | – | – | – | 34.1 | –
